PubChem BioAssay (EPA / NIEHS)
Records with an inconclusive call do not appear. The source made the active and inactive calls. How the source made its calls, unless noted: active means hit-call score of the fitted dose curve at least 0.9, where 1 is the maximum; inactive means score below 0.9.

Columns and labels:
[1] = biological target: Retinoic acid receptor RXR-alpha (Homo sapiens) (UniProt P19793); assay: TOX21_TR_RXR_BLA_Antagonist_Followup_ratio: Tox21 Thyroid Hormone Receptor beta Retinoid X Receptor alpha (RXRa) Antagonism Beta-lactamase (BLA) Follow-Up Assay, Ratio (AID 2283972; active means hit-call score of the fitted dose curve at least 0.9, where 1 is the maximum)
Chain of Retinoic acid receptor RXR-alpha (Homo sapiens) (P19793 whole entry, looked up): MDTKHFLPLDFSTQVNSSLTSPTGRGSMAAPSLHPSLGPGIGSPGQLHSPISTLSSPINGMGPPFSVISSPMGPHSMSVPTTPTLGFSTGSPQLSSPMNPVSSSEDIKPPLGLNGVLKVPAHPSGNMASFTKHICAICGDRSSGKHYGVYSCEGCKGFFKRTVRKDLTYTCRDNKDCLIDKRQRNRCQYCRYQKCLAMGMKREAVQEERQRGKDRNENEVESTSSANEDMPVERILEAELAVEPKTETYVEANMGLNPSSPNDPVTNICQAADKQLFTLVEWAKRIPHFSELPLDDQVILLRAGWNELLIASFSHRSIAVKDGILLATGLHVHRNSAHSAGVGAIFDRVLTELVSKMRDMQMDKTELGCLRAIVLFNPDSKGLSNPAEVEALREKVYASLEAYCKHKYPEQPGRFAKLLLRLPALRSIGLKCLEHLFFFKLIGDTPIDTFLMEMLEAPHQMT
Method in brief: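 Compounds were tested in triplicate at 11 concentrations on RXRa-bla HEK293T cells for 16 h. Substrate cleavage ratio, normalized to DMSO, gave the endpoint.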

[2] = CCTE_Harrill_HTTr_Viability_DMEM_6hr: (Pilot) CCTE's 6-hour Cell Viability Assessment for the High-Throughput Transcriptomics (HTTr) Platform, in MCF-7 cells cultured in DMEM + 10% fetal bovine serum, Harrill Lab (AID 2283973)
Method in brief: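 MCF-7 cells in DMEM + 10% FBS, eight-point dilution series, 6 h exposure. Membrane integrity by propidium iodide exclusion with high-content imaging; bidirectional fit versus DMSO.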

[3] = CCTE_Harrill_HTTr_Viability_DMEM_12hr: (Pilot) CCTE's 12-hour Cell Viability Assessment for the High-Throughput Transcriptomics (HTTr) Platform, in MCF-7 cells cultured in DMEM + 10% fetal bovine serum, Harrill Lab (AID 2283974)
Excerpt: This is a cell-based assay that evaluates cell viability using high content imaging to evaluate membrane integrity using propidium iodide dye exclusion in a 384 well format.One of seven assay components measured from the CCTE_Harrill_HTTr_Viability assay. This was part of a pilot experiment. This is a cell-based assay that evaluates cell viability in MCF-7 cells cultured in DMEM + 10% fetal bovine serum. High content imaging is used to evaluate membrane integrity using propidium iodide dye exclusion. Measurements are taken at 12 hours after chemical dosing in 384-well format.The assay component endpoint CCTE_Harrill_HTTr_Viability_DMEM_12hr was analyzed with bidirectional fitting relation to DMSO as the negative control and baseline of activity. Using a type of viability reporter to understand changes in cytotoxicity, gain-of-signal activity can be used to evaluate membrane integrity using propidium iodide dye exclusion. To generalize the intended target to other relatable targets, this assay endpoint is annotated to cell cycle, where the subfamily is cytotoxicity.
Chemicals were tested in MCF7 cells in an eight point dilution series with a twelve hour exposure duration.

[4] = CCTE_Harrill_HTTr_Viability_DMEM_24hr: (Pilot) CCTE's 24-hour Cell Viability Assessment for the High-Throughput Transcriptomics (HTTr) Platform, in MCF-7 cells cultured in DMEM + 10% fetal bovine serum, Harrill Lab (AID 2283975)
Method in brief: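 MCF-7 cells in DMEM with 10% FBS exposed for 24 hours to an eight-point dilution series. Membrane integrity by propidium iodide exclusion with high content imaging; bidirectional fit against DMSO.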

[5] = CCTE_Harrill_HTTr_Viability_PRF_DMEM_6hr: (Pilot) CCTE's 6-hour Cell Viability Assessment for the High-Throughput Transcriptomics (HTTr) Platform, in MCF-7 cells cultured phenol red-free DMEM + 10% charcoal-stripped fetal bovine serum, Harrill Lab (AID 2283976)
Method in brief: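 MCF-7 cells in phenol red-free DMEM with 10% charcoal-stripped FBS exposed 6 hours to an eight-point dilution series. Propidium iodide exclusion imaged; curves fitted bidirectionally against DMSO.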

[6] = CCTE_Harrill_HTTr_Viability_PRF_DMEM_12hr: (Pilot) CCTE's 12-hour Cell Viability Assessment for the High-Throughput Transcriptomics (HTTr) Platform, in MCF-7 cells cultured in phenol red-free DMEM + 10% charcoal-stripped fetal bovine serum, Harrill Lab (AID 2283977)
Method in brief: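 MCF-7 cells in phenol red-free DMEM with 10% charcoal-stripped FBS exposed 12 hours to an eight-point dilution series. Viability assessed by high-content imaging of propidium iodide exclusion; bidirectional fit versus DMSO.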

[7] = CCTE_Harrill_HTTr_Viability_PRF_DMEM_24hr: (Pilot) CCTE's 24-hour Cell Viability Assessment for the High-Throughput Transcriptomics (HTTr) Platform, in MCF-7 cells cultured in phenol red-free DMEM + 10% charcoal-stripped fetal bovine serum, Harrill Lab (AID 2283980)
Excerpt: This is a cell-based assay that evaluates cell viability using high content imaging to evaluate membrane integrity using propidium iodide dye exclusion in a 384 well format.One of seven assay components measured from the CCTE_Harrill_HTTr_Viability assay. This was part of a pilot experiment. This is a cell-based assay that evaluates cell viability in MCF-7 cells cultured in phenol red-free DMEM + 10% charcoal-stripped fetal bovine serum. High content imaging is used to evaluate membrane integrity using propidium iodide dye exclusion. Measurements are taken at 24 hours after chemical dosing in 384-well format.The assay component endpoint CCTE_Harrill_HTTr_Viability_PRF_DMEM_24hr was analyzed with bidirectional fitting relation to DMSO as the negative control and baseline of activity. Using a type of viability reporter to understand changes in cytotoxicity, gain-of-signal activity can be used to evaluate membrane integrity using propidium iodide dye exclusion. To generalize the intended target to other relatable targets, this assay endpoint is annotated to cell cycle, where the subfamily is cytotoxicity.
(§1) Chemicals were tested in MCF7 cells in an eight point dilution series with a twenty-four hour exposure duration.

[8] = CCTE_Harrill_HTTr_Apoptosis_DMEM_6hr: (Pilot) CCTE's 6-hour Apoptosis Assessment for the High-Throughput Transcriptomics (HTTr) Platform, in MCF-7 cells cultured in DMEM + 10% fetal bovine serum, Harrill Lab (AID 2283981)
Excerpt: (§2) This is a cell-based assay that evaluates apoptosis using high content imaging to evaluate activation of caspase-3/7 using the CellEvent Caspase 3/7 Green detection reagent in 384-well format.One of seven assay components measured from the CCTE_Harrill_HTTr_Apoptosis assay. This was part of a pilot experiment. This is a cell-based assay that evaluates apoptosis in MCF-7 cells cultured in DMEM + 10% fetal bovine serum. High content imaging is used to evaluate activation of caspase-3/7 using the CellEvent Caspase 3/7 Green detection reagent. Measurements are taken at 6 hours after chemical dosing in 384-well format.The assay component endpoint CCTE_Harrill_HTTr_Apoptosis_DMEM_6hr was analyzed with bidirectional fitting relation to DMSO as the negative control and baseline of activity. Using a type of viability reporter, gain-of-signal activity can be used to evaluate activation of caspase-3/7 using the CellEvent Caspase 3/7 Green detection reagent to understand changes in apoptosis. To generalize the intended target to other relatable targets, this assay endpoint is annotated to cell cycle, where the subfamily is apoptosis.
Chemicals were tested in MCF7 cells in an eight point dilution series with a six hour exposure duration.

[9] = CCTE_Harrill_HTTr_Apoptosis_DMEM_12hr: (Pilot) CCTE's 12-hour Apoptosis Assessment for the High-Throughput Transcriptomics (HTTr) Platform, in MCF-7 cells cultured in DMEM + 10% fetal bovine serum, Harrill Lab (AID 2283982)
Method in brief: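 MCF-7 cells in DMEM + 10% FBS, exposed 12 h to an eight-point dilution series; caspase-3/7 activation imaged with CellEvent Green. Bidirectional fit versus DMSO.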

[10] = CCTE_Harrill_HTTr_Apoptosis_DMEM_24hr: (Pilot) CCTE's 24-hour Apoptosis Assessment for the High-Throughput Transcriptomics (HTTr) Platform, in MCF-7 cells cultured in DMEM + 10% fetal bovine serum, Harrill Lab (AID 2283983)
Excerpt: as §2, with “24” for “6”, “CCTE_Harrill_HTTr_Apoptosis_DMEM_24hr” for “CCTE_Harrill_HTTr_Apoptosis_DMEM_6hr”
as §1

Measured: AC50

C#C[C@]1(O)CC[C@H]2[C@@H]3CCC4=CC(=O)CC[C@@H]4[C@H]3CC[C@@]21C
inactive: [1]

O=C(O)Cc1cc(I)c(Oc2cc(I)c(O)c(I)c2)c(I)c1
not listed: [1]
inactive: all other assays above

CCC(=C(c1ccc(O)cc1)c1ccc(OCCN(C)C)cc1)c1ccccc1
active: [2] 79 µM | [3] 63.6 µM | [4] 69.4 µM | [5] 69.8 µM | [6] 73.1 µM | [7] 63.6 µM | [8] 81.2 µM | [9] 84 µM | [10] 82.6 µM

Cc1oc(-c2ccccc2)nc1CCOc1ccc(C[C@H](Nc2ccccc2C(=O)c2ccccc2)C(=O)O)cc1
not listed: [1]
inactive: all other assays above
